# D1 agonist: activates the human D1 dopamine receptor; P21728; HEK293 T-REx D1 cells, calcium flux, agonist mode; activation, % at 2 µM; AID 504660; hit rate 1% among 360,000; in the data active = activation above about 30%
#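 Inducible HEK293 T-REx D1 cells, force-coupled to calcium signalling, were plated at 4000 cells/well with tetracycline and held overnight at 30 C. After no-wash calcium dye loading, compound-evoked calcium rise over 180 s flagged agonists.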
# D1 antag: blocks dopamine activation of the human D1 receptor; P21728; HEK293 TREx D1 cells, calcium flux, dopamine EC80; hits give low values; activity change, negative = inhibition, % at 10 µM; hit rate 3.2% among 360,000; AID 504652; in the data active = activity change below about -30%
#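 Compound effects on dopamine-evoked calcium signalling were measured in tetracycline-induced HEK293 Trex D1 cells. Dopamine at EC80 followed a 180 s compound pre-read, and fluorescence was tracked kinetically for 180 s more.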
# D1 PAM: potentiators of human D1 dopamine receptor; P21728; HEK293 TREx D1 cells, calcium flux, dopamine EC20 potentiation; potentiation, % at 10 µM; hit rate 0.036% among 360,000; AID 504651; in the data active = potentiation above about 30%
# DRD3 antagonist: D3 dopamine receptor (human) antagonism. max response, negative = inhibition, %. D3R cells, DiscoveRx beta-arrestin luminescence, antagonist mode; hits give low values. P35462. hit rate 2.5% among 360,000. AID 652054; in the data active = max response below about -50%; inconclusive = no clear call, values can overlap the other calls
# Target sequence (P35462 whole entry, looked up): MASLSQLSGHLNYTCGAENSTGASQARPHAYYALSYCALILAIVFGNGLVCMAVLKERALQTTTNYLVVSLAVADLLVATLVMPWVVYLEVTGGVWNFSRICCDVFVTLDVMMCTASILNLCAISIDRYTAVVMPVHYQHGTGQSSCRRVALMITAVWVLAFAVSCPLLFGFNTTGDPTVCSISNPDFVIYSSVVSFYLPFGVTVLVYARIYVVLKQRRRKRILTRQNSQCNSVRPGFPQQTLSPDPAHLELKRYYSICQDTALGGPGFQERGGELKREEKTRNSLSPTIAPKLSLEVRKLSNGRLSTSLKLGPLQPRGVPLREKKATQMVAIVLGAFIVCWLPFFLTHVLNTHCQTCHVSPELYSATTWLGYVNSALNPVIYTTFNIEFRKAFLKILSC
#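 Cells expressing the human receptor were seeded at 1500 cells/well, incubated overnight at 37 degrees C in 5% CO2, then exposed to library compounds with dopamine controls for 90 minutes at 37 degrees C before luminescent detection.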
# D3 ag: activates the human D3 dopamine receptor; P35462; hit rate 0.58% among 410,000; D3R DiscoveRx beta-arrestin cells, luminescence, 90 min; max activation, %; AID 652048; in the data active = max activation above about 30%
#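 Agonist-mode cell screen: cells plated at 1500/well and incubated overnight at 37 °C, then exposed to library compounds for 90 min at 37 °C. Detection reagent was added for 30–60 min at room temperature, and luminescence was read.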
# Numbers stand for hits; n = inactive; u = inconclusive; x = not tested or not shown; ! = not confirmed by another sample. Shown are actives, neighbours in structure and some others; about 6.1% of the full set was active somewhere.
SMILES,D1 agonist,D1 antag,D1 PAM,DRD3 antagonist,D3 ag
CC(C)(C)OC(=O)N1CCC(c2c(C(=O)NCc3ccccn3)cnn2-c2ccccc2)CC1,n,n,n,x,n
O=c1[nH]c2ccc(Cl)cc2c(-c2ccccc2)c1N1CCOCC1,n,n,n,n,n
COc1ccc([N+](=O)[O-])cc1NC(=O)CCS(=O)(=O)c1ccc(Br)cc1,n,-32.7,n,n,n
CC1CCN(S(=O)(=O)N2CCC(C(=O)NCc3ccccc3Cl)CC2)CC1,n,n,n,x,n
CC(CN1CCC(O)CC1)c1ccccc1 (configuration not stated),n,n,n,n,n
CC1CCN(Cc2c(O)ccc3c2O/C(=C\c2ccco2)C3=O)CC1,n,n,n,n,n
CN(CC(=O)Nc1ccc(F)cc1F)S(=O)(=O)c1ccc(C(=O)N2CCOCC2)s1,n,n,n,x,n
S=c1[nH]nc(-c2n[nH]c3c2CCC3)n1/N=C/C=C/c1ccccc1,n,n,n,-115.2,n
COc1ccc(NC(=O)Nc2cccc(-c3cn4cccnc4n3)c2)cc1,n,n,n,x,n
Cc1nonc1OCCN1CCN(c2ccc([N+](=O)[O-])cc2)CC1,n,-40,n,n,n
Cn1c(C(=O)O)cnc1Sc1ncc(C(F)(F)F)cc1Cl,n,n,n,n,n
COc1ccccc1C1Nc2c(sc3nc(C)cc(C)c23)C(=O)N1c1ccccc1 (configuration not stated),n,n,n,x,n
Cc1ccc(C2(c3ccc(C)cc3)CC2C(=O)Nc2ccc([N+](=O)[O-])cc2O)cc1 (configuration not stated),n,n,n,-66,n
Cn1cc(/C=N/NC(=O)c2cc3cc(Br)ccc3o2)c2ccccc21,n,n,n,u,n
Clc1ccc(CCNC(c2ccc(Cl)cc2)c2nnc(-c3ccccc3)o2)cc1 (configuration not stated),35,n,n,x,n
O=C(COC(=O)C1CCN(c2ccc(C(F)(F)F)cn2)CC1)c1ccc(F)cc1,43,-35,n,n,n
COc1ccc(NC(=O)C(CC(=O)O)C(C)c2ccccc2)cc1 (configuration not stated),n,-39.3,n,n,n
COc1ccc(NC(=O)CN2CCN(CC(=O)Nc3ccccc3Cl)CC2)c(OC)c1,n,n,n,n,30
COCCCNC(=O)c1sc2nc(C)c(C(=O)Nc3ccc(C)cc3C)c(-c3ccccc3Cl)c2c1N,n,-32,n,x,n
CCOc1ccc(C)cc1S(=O)(=O)n1nc(C)cc1C,n,n,n,n,n
COc1ccccc1N(C(=O)CCl)c1cn(C(C)=O)c2ccccc12,n,n,n,n,n
N#Cc1c(NC(=O)CS(=O)(=O)c2ccc(Cl)cc2)sc2c1CCCCC2,n,x,n,x,n
CC(C)(C)n1nnnc1C(CCc1ccccc1)N1CCN(C/C=C/c2ccccc2)CC1 (configuration not stated),x,x,x,-90.7,n
COc1cccc(CNC(=O)c2ccc3c(c2)nc2n3CCC(C)C2)c1OC (configuration not stated),n,n,n,x,n
Cc1ccc2c(CC(=O)NCc3ccccc3)coc2c1C,n,n,n,x,n
SMILES,D1 agonist,D1 antag,D1 PAM,DRD3 antagonist,D3 ag
CC(C)C1C(=O)Nc2ccc(S(=O)(=O)NCCc3ccc(Cl)cc3)cc21 (configuration not stated),n,n,n,x,n
O=C(c1cccc(S(=O)(=O)N2CCOCC2)c1)N1CCN(C/C=C/c2ccccc2)CC1,n,n,n,n,31
O=C(CCN1CCOCC1)c1ccc(N2CCCCC2)cc1,n,x,n,-76,n
CCOC(=O)N1CCN(C(=O)COC(=O)CSc2ccc([N+](=O)[O-])cc2)CC1,n,n,n,-52,n
Cc1ccc(Cl)cc1Nc1nc2ccccc2c2nncn12,n,n,n,x,n
O=C(NCC1CCCO1)c1ccccc1 (configuration not stated),n,n,n,n,n
COc1ccc(S(=O)(=O)NCCc2sc(-c3cccnc3)nc2C)cc1,n,n,n,x,n
COc1ccc(-n2c(O)c(/C=N/NS(=O)(=O)c3cc(C)ccc3C)c3ccccc3c2=O)cc1OC,69,n,n,n,n
COC(=O)c1scc(-c2ccc(C)cc2)c1S(=O)(=O)Nc1ccc(OC(F)(F)F)cc1,n,-31,n,x,n
O=S(=O)(NCC(c1ccco1)N1CCN(c2ccccc2)CC1)c1ccccc1 (configuration not stated),n,x,n,x,n
COc1ccc(CNC(=O)CCSc2ccc(F)cc2)cc1OC,n,-40,n,n,n
COc1ccc(-c2cc(C(F)(F)F)nc(NCc3ccccc3)n2)cc1,31,n,n,x,n
O=C(O)c1cccc(/C=C2/C[C@@H]3[C@@H](/C=C/[C@@H](O)C4CCCCC4)[C@H](O)C[C@@H]3O2)c1,x,x,x,x,n
COc1cc(C(=O)OCc2cc(=O)n3ccsc3n2)cc(OC)c1OC,n,n,n,x,n
O=C(Cc1ccccc1)N1CCC(c2nc(-c3ccc(F)cc3)no2)CC1,n,n,n,n,30.9
O=C(N/N=C/c1cc(Br)ccc1O)c1ccccc1Cl,n,-42,n,n,n
COc1ccc(N(CC(=O)NCc2ccco2)S(C)(=O)=O)cc1OC,n,n,n,n,n
COc1cc2c(-c3ccccc3Cl)nc3c(c(C)nn3-c3ccccc3)c2cc1OC,n,n,n,x,59
Cc1cc2c(s1)c1cnn(Cc3c(F)ccc(C)c3Cl)c(=O)c1n2C,n,n,n,x,x
O=C(Nc1ccccc1)Nc1ccc2snnc2c1,n,-52,n,n,n
COc1cc(Br)c(C(C)NC(=O)c2ccccc2)cc1OC (configuration not stated),n,n,n,n,40
O=C(NCC1CCCO1)c1cccc(NS(=O)(=O)c2ccc(Br)cc2)c1 (configuration not stated),n,n,n,n,n
CCN1/C(=C/c2ccc3cc(C)ccc3[n+]2CC)Sc2cc(C)c(C)cc21,n,n,n,n,n
O=C(CCN1C(=O)CSc2ccccc21)Nc1ccc(C(F)(F)F)cc1,n,-31,n,u,n
c1ccc(N2CCN(CC3CCCCC3)CC2)cc1,n,n,n,-75,n
